The results in this text go back to PubChem BioAssay AID588493 (Sanford-Burnham Center for Chemical Genomics, 2011).

Among all 360,000 compounds or so, about 2,100 (0.58%) were called active. The entries come from a sample that favours actives as a whole. Unmarked numbers belong to inactive results.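 The calls were made as follows: active = inhibition at 20 µM, scaled to each plate's controls, above about 33% (limit read from the data); inactive = the rest.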

Chain of 26S proteasome non-ATPase regulatory subunit 14 (Homo sapiens) (O00487 whole entry, looked up): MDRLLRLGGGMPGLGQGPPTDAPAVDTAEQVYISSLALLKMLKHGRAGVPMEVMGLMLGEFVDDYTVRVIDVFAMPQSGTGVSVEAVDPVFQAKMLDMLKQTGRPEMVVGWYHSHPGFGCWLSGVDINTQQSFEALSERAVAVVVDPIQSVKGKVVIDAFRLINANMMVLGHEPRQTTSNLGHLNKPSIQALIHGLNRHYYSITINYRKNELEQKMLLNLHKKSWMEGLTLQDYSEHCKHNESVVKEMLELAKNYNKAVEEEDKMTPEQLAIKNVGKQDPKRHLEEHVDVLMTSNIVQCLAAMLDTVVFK

The assay has as its target 26S proteasome non-ATPase regulatory subunit 14 (Homo sapiens) (UniProt O00487). Put plainly: Rpn11 (PSMD14) deubiquitinase inhibitors, primary screen, biochemical, fluorescence polarization, uHTS (AID 588493). Particulars: human 26S proteasome, Ub4-pepOG fluorescence polarization, at 20 µM, hits give high values. In general terms: Fluorescence polarisation rises when a labelled molecule tumbles more slowly, as on binding a larger partner.
Regarding `CN(C)C(=O)Oc1ccc2c(c1)O/C(=C\c1ccccc1)C2=O`, the inhibition is 5.7%.

On to `Cn1c(C(=O)N2CCC(C(=O)N3CCC4(CC3)OCCO4)CC2)cc2sccc21`, for which the inhibition was 3.9%.

`O=c1[nH]c(=O)n(CCc2ccccc2)c(O)c1/C=N/N1CCOCC1`: the inhibition was 5.5%.

Take `Cn1c(O)c(C(=Nc2ccc(F)cc2)c2ccccc2)c(=O)n(C)c1=O`: the inhibition is -3.9%.

As for `O=c1[nH]c(=O)n(Cc2ccccc2)c(O)c1/C=N/Nc1c(F)c(F)c(F)c(F)c1F`, the inhibition was 41.6% (active).

For `O=C(C1CC(=O)N(C2CCCC2)C1)N1CCC2(CC1)OCCO2` (stereo not given), the inhibition is 3.4%.

As for `COC(=O)C1=C(c2ccc(F)cc2OCc2ccccc2)C[C@@H]2CC[C@H]1N2C(=O)NCc1ccc(Cl)cc1`, the inhibition was 7.7% [20S core pre-blocked with epoxomicin].

For `c1cc2c(c(NC3=NCCCS3)c1)CCCC2`, the inhibition is 3.9%.

As for `Fc1cccc(F)c1CN1CCN(Cc2c(F)cccc2F)CC1`, the inhibition was -4.8%.

Regarding `Cc1cccc(N2C(=O)NC(=O)/C(=C\c3cnn(-c4ccccc4)c3)C2=O)c1`, the inhibition is 119% (active).

Turning to `COc1ccc(C2C=C(C)Oc3c2c(=O)oc2ccccc32)cc1OC` (stereo not given), the inhibition was 6% [20S core pre-blocked with epoxomicin].

With `CCc1cccc2c(C#N)cn(CC(=O)N3CCOCC3)c12`, the inhibition is -6.2%.

`CCN1C(=O)C(=Cc2c(C)n(CC(=O)NCC3CCCO3)c3ccccc23)C(=O)N(CC)C1=S` (stereo not given): the inhibition is 62% (active).

As to `COc1ccc(C2NCc3ccc4c(c3-n3cccc32)OCO4)cc1OC` (stereo not given), the inhibition is 7.6%.

As for `O=C(N/N=C/c1c(O)n(Cc2ccccc2)c(=O)[nH]c1=O)c1ccccc1`, the inhibition is -6.7%.

One may read the inhibition as the relative decrease from the control value, in per cent.
